KinaseGlo FLuc: Kinase-Glo luciferase inhibition (counter-screen). Kinase-Glo luciferase, ATP luminescence, 8 min. 200,000 tested, 0.28% active. Potency, µM (top dose mostly 38.3 µM), for the others: top-dose activity change, negative = inhibition, hits mostly inhibitors. Q27757; further: on the % scale 0 is the no-effect control and ±100 the full control effect; nearly all actives have a fitted effect of over 60% in size
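Kinase-Glo luciferase light output from ATP and luciferin was measured with 10 uM ATP, within the enzyme's linear range. Buffer: 50 mM imidazole pH 7.2, 50 mM KCl, 7 mM MgCl2, 0.01% Tween 20, 0.05% BSA; luminescence read after 8 min at ambient temperature.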
NPC1 prom act: activators of NPC1 promoter. Potency, µM (doses to about 9.22 µM), for inactives: at the highest dose activation, most hits filed as activators. Huh7 NPC1 promoter luciferase reporter, 24 h. AID 485313. 320,000 tested, 2.4% active; further: % of control where 0% means no effect; nearly all actives have a fitted effect of over 60% in size
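Huh7 reporter cells (NPC1 promoter driving luciferase) are dosed with compound for 24 h at 37 °C, 5% CO2; luciferase detection reagent is then added and luminescence measured after 10 min at ambient temperature.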
FLuc counter: counter-screen for miR-21 project: firefly luciferase inhibitors or activators; purified FLuc, Km substrates, luminescence inhibition; Potency, µM (doses to about 57.5 µM), for inactives: top-dose activity change, negative = inhibition, most hits filed as inhibitors; 360,000 tested, 6.9% active;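 further: plate controls were vehicle for no effect and reference inhibitor for full effect; nearly all actives have a fitted effect of over 55% in size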
Target sequence (P08659 whole entry, looked up): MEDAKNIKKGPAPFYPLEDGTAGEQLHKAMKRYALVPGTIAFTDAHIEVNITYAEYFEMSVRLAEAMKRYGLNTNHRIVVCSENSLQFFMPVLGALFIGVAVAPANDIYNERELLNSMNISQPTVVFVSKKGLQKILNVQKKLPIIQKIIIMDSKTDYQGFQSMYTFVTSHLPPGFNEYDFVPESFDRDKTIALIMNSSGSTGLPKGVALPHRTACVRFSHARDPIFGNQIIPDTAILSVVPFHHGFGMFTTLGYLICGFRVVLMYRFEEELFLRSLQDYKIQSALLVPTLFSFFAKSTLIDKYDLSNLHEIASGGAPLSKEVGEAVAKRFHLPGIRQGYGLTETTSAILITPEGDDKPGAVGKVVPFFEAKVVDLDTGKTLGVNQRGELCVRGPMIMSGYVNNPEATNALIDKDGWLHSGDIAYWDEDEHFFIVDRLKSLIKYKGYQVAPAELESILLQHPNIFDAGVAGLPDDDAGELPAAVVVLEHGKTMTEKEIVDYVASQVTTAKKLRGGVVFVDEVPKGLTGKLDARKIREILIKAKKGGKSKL
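Purified P. pyralis luciferase, 10 nM final, with Km-level 10 uM D-luciferin and 10 uM ATP in 50 mM Tris acetate pH 7.5, 10 mM Mg acetate, 0.01% Tween-20, 0.05% BSA; 6-point qHTS titration about 60 µM downward; luminescence read.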
Rab9 prom act: activates the Rab9 promoter; Huh7 Rab9 promoter-luciferase reporter, luminescence, 24 h; Potency, µM (doses to about 9.22 µM), for inactives: at the top dose activation, negative = inhibition, most hits filed as activators; 320,000 tested, 2.8% active; further: % of control where 0% means no effect; nearly all actives have a fitted effect of over 60% in size
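Cell-based reporter: Huh7 stable for Rab9 promoter-driven luciferase, plated in reduced-serum medium with 10% FBS at 1500 cells/well, compound-treated 24 h at 37 °C, luminescence read after 10 min reagent.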
ELG1 genotoxic: inducers of genotoxicity in HEK293T ELG1-luciferase cells | HEK293T ELG1-luciferase reporter, luminescence, 16 h | Potency, µM (doses to about 46 µM), without a hit: at the highest dose activity change, positive = activation, hits mostly activators | 330,000 tested, 1.3% active; further: % of control where 0% means no effect; nearly all actives have a fitted effect of over 60% in size
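ELG1-luciferase HEK293T cells, 2,000/well; compound pinned in; 16 hr, 37 °C, 5% CO2; ONE-Glo, 30 min RT; luminescence on CCD imager.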
SMN2 splice enh: increases expression of the SMN2 splice variant; HEK293 SMN2-luciferase splicing reporter, luminescence, 30-36 h; 210,000 tested, 2.8% active; Potency, µM (highest dose often 46.1 µM), without a hit: top-dose activity change, positive = activation, hits mostly activators; further: % of control where 0% means no effect; nearly all actives have a fitted effect of over 55% in size
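HEK293 cells carry an SMN2 minigene-luciferase reporter in which exon 7 inclusion puts luciferase in frame. Cells were seeded at 2000 cells/well, attached for 10-12 hours, then exposed to compounds for 30-36 hours at 37C before ONE-Glo luminescence.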
* hit, by the source's call; u = inconclusive; x = no result shown. Compounds with a hit are over-represented: about 7.4% of the library has one in this group of screens. The call rests on the fitted dose curve; in most records, active means well fitted curve in the direction sought with a large enough effect; inconclusive means small, poorly fitted or top-dose-only effect, or another doubt; inactive means no such curve, though single readings can be large; an effect the other way counts as inactive or inconclusive. Potency means the concentration at half of the fitted maximal effect.

SMILES | KinaseGlo FLuc | NPC1 prom act | FLuc counter | Rab9 prom act | ELG1 genotoxic | SMN2 splice enh
O=C(Nc1ccccc1F)NC1CCCCCCC1 | x | u | 12µM* | 3.98µM* | u | x
Cc1c2cnn(CC(=O)N3CCN(c4ccccc4)CC3)c(=O)c2c(C)n1Cc1ccc(F)cc1 | x | x | u | x | x | -10.1%
CC(C)C(=O)Nc1ccc2nn(-c3ccccc3)nc2c1 | -0.8% | 0.224µM* | 0.675µM* | 0.141µM* | 1.16µM* | 7.94µM*
Clc1ccc(OCc2cc(-c3ccccc3)no2)cc1Cl | 1.3% | 14.4% | u | 24.0% | 11.9% | 24.1%
Cc1ccc(CNC(=O)Cn2cc(S(=O)(=O)Cc3cccc(Cl)c3)c3ccccc32)cc1 | x | x | -2.2% | x | x | x
O=C(O)c1cc(N/N=C/c2cccc3ccccc23)ccc1Cl | x | 0.794µM* | 7.57µM* | 1.41µM* | u | x
CN(C)/C=C1\N=C(c2ccc(Cl)cc2Cl)OC1=O | -2.1% | 1.12µM* | u | 0.631µM* | 9.2µM* | -31.9%
CCn1c(O)c(N=Nc2ccc3ccccc3n2)c2ccccc21 | x | 3.16µM* | 3.01µM* | 1.12µM* | 5.8µM* | x
O=C(COn1nnc2ccccc21)NCC1CCCCC1 | -1.5% | 18.3% | 16.9µM* | 19.3% | 12.6µM* | 20.2%
Cc1cc(C)n(C(=O)CNC(=O)c2ccc(Cl)cc2Cl)n1 | x | 2.1% | 6.75µM* | 0.6% | 2.3% | x
COc1ccc(Nc2nc(N)nc(CSc3nncn3C)n2)cc1 | -3.3% | 17.4% | 15.1µM* | u | 20.6µM* | 19.0%
Cc1cc(C(=O)CSc2n[nH]c(N)n2)c(C)n1-c1ccc(F)cc1 | 1.2% | u | 19µM* | u | 14.9% | -11.6%
O=C(O)c1c(-c2ccccc2)oc2ccc(OCc3ccc(Cl)c(Cl)c3)cc12 | x | x | 15.1µM* | x | x | 15.5%
O=C(CCOc1ccccc1)N(Cc1cccnc1)c1nc2c(Cl)cccc2s1 | x | x | -12.4% | x | x | x
COc1ccc(C(=O)Nc2ccc(NC(=O)c3cccc(OC)c3)cn2)cc1 | x | 4.6% | 0.5% | 18.8% | 13.3% | x
CC1=C(C)CC(C(=O)NNC(=O)c2ccccc2)C(C(=O)O)C1 (centres undefined) | -1.1% | 6.1% | -1.2% | 0.3% | 2.6% | 2.3%
O=c1c2ccccc2nnn1CSc1nc2ccccc2[nH]1 | -2.3% | 3.55µM* | 15.1µM* | 2.82µM* | u | 25.1µM*
COc1cc(NC(=O)C2CC(c3c(F)cccc3Cl)=NO2)cc(OC)c1OC (centres undefined) | x | -3.0% | -1.8% | -7.8% | -5.2% | x
Cc1c(C(=O)NC2CCCC2)oc2ccccc12 | x | 9.5% | u | 16.2% | 6.6% | x
COc1ccc(/C=C\C(=O)Oc2cccc(/C=N/NC(=O)Cc3ccc(OC)c(OC)c3)c2)cc1 | -1.9% | u | 10.7µM* | u | u | 12.6µM*
Cc1ccnc(NC(=O)c2oc3ccccc3c2C)c1 | x | 2.82µM* | 1.2µM* | 2.51µM* | u | x
c1ccc(-c2cc(N3CCCCCC3)n[nH]2)cc1 | -2.4% | u | 21.3µM* | u | 16.4µM* | u
O=Cc1cc(Br)c(OC(=O)N2CCOCC2)c(Br)c1 | x | -0.5% | 2.9% | -0.5% | -6.1% | x
Cn1cccc1-c1nc2ccc(NC(=O)c3ccc([N+](=O)[O-])cc3)cc2[nH]1 | -1.4% | -2.7% | -1.7% | 3.7% | 9.1% | 12.0%
O=C1/C(=C\c2ccco2)SC(=S)N1Cc1ccccc1 | -1.4% | 23.5% | -1.9% | 1.3% | -0.5% | -32.5%
SMILES | KinaseGlo FLuc | NPC1 prom act | FLuc counter | Rab9 prom act | ELG1 genotoxic | SMN2 splice enh
O=C1OC(c2ccco2)=N/C1=C\c1ccc(-c2cccc(C(F)(F)F)c2)o1 | -1.6% | -0.3% | -2.7% | 0.8% | -0.2% | -9.7%
CCCNc1ccc(-c2nc(-c3ccccn3)no2)cc1[N+](=O)[O-] | x | x | -0.6% | x | x | x
CC(C)(C)c1ccc(SCCc2ccccn2)cc1 | x | 2.24µM* | 3.79µM* | 3.16µM* | u | x
O=C(Nc1ccc(-c2nc3cccnc3s2)cc1)c1ccc(Br)o1 | -2.6% | 2.82µM* | u | 3.98µM* | 2.91µM* | 3.16µM*
Cc1ccc2nc(NC(=O)/C=C/c3ccc4c(c3)OCO4)sc2c1 | -2.1% | 3.7% | 3.3% | 0.5% | u | -58.7%
CCOc1ccccc1NC(=O)CSc1nccn1Cc1ccc(F)cc1 | x | x | 3.0% | x | x | x
COCCn1c(C(=O)N2CCCC2)cc2c1C[C@H]1CN(C(=O)c3ccccc3)[C@@](Cc3ccc(OC)cc3)(C(=O)OC)[C@@H]21 | -3.3% | x | x | x | x | -1.1%
Cc1ccc(-c2cc(C(=O)NCCc3ccccc3)c3ccccc3n2)cc1C | x | x | 8.49µM* | x | x | x
Cc1cccc(NC(=O)Nc2ccc(C#N)cc2)n1 | 3.0% | 18.3% | -15.3% | 4.2% | -34.4% | 11.2µM*
Cc1ccc(NC(=O)c2nc3nccc(C)n3n2)c(C)c1 | -4.6% | u | u | u | u | 11.2µM*
COc1ccc(C(=O)CC(=O)c2ccccc2O)cc1 | x | u | 12µM* | 25.4% | u | x
O=C(N/N=C/c1ccc(N2CCOCC2)cc1)c1ccccc1NS(=O)(=O)c1cccs1 | 0.4% | -0.5% | u | 2.3% | -0.2% | 26.8%
Cc1ccc(-c2nc3ncccc3o2)cc1NC(=O)c1cc2ccccc2o1 | -0.8% | -1.1% | -7.9% | -5.3% | -0.2% | 2.1%
O=C1/C(=C/c2ccco2)CCC1C1CCCC1 (centres undefined) | -13.9% | 0.5% | 8.49µM* | -0.8% | 23.1µM* | -9.4%
CC(C)N1CCN(Cc2ccc(Sc3nncn3C)o2)CC1CCO (centres undefined) | x | -4.4% | 4.1% | -2.0% | -2.3% | x
COc1ccc(OC)c(C(=O)/C=C/c2cccnc2)c1 | x | -7.2% | 1.6% | -7.6% | 0.0% | x
COc1cc(/C=C/C(=O)OCC(=O)N2CCN(S(=O)(=O)c3ccc(C)cc3C)CC2)cc(Cl)c1OC | x | -5.9% | -0.7% | -3.3% | 1.5% | x
O=C(OCc1nnc(-c2ccccc2)o1)c1ccc(CO)cc1 | 0.7% | -5.2% | -1.6% | 0.3% | 1.5% | 6.9%
Cc1c(C(=O)Nc2ccc3oc(-c4cccnc4)nc3c2)oc2ccccc12 | 3.8% | -5.6% | -18.5% | -10.9% | 0.6% | -13.1%
Cc1csc2ncc(C(=O)Nc3ccccc3Cl)c(=O)n12 | x | u | -16.6% | 3.16µM* | u | x
CCN(CC)S(=O)(=O)c1ccc(N2CCOCC2)c(NC(=O)Cc2cccc3ccccc23)c1 | -3.1% | -1.3% | -16.5% | 0.0% | -1.8% | -4.9%
CC(=O)Nc1ccc(NC(=O)Cn2cnc3c(cnn3C(C)(C)C)c2=O)cc1 | -3.2% | 11.1% | -5.3% | -2.4% | 23.6% | -8.4%
Cc1ccc(/C=N/Nc2ncc(Cl)cc2Cl)s1 | -3.6% | 3.55µM* | 6.01µM* | u | u | u
CC(=O)Nc1ccc(C23CC4CC(CC(C4)C2)C3)cc1 | x | u | 15.1µM* | 2.5% | 9.3% | x
CCOC(=O)c1nn(-c2sc(C(=O)OC)c(C)c2C(=O)OC)cc1O | 0.6% | -0.3% | -1.6% | -1.6% | 5.1% | u
